From PubChem BioAssay
Vc quorum ag: inducers of Vibrio cholerae quorum light production without autoinducers | activation, % at 18.7 µM | V. cholerae BH1578 lux reporter, luminescence, 6 h | actives 0.16% (n = 350,000); in the data active = activation mostly above about 9.7%, no sharp cut-off
Mtb FBA inh: inhibitors of M. tuberculosis fructose-bisphosphate aldolase. P9WQA3. purified M. tuberculosis FBA, fluorescence read-out. inhibition, % at 1 µM. actives 2.3% (n = 360,000). AID 588726; in the data active = inhibition above about 27%;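 also: 0% = vehicle and 100% = reference inhibitor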
UGM FP inh: inhibitors of M. tuberculosis UDP-galactopyranose mutase | P9WIQ1 | purified UGM, fluorescence polarization probe displacement | inhibition, % at 10 µM | actives 0.06% (n = 320,000) | AID 504406; in the data active = inhibition above about 10%, passing the limit was not always enough
Target sequence (P9WIQ1 whole entry, looked up): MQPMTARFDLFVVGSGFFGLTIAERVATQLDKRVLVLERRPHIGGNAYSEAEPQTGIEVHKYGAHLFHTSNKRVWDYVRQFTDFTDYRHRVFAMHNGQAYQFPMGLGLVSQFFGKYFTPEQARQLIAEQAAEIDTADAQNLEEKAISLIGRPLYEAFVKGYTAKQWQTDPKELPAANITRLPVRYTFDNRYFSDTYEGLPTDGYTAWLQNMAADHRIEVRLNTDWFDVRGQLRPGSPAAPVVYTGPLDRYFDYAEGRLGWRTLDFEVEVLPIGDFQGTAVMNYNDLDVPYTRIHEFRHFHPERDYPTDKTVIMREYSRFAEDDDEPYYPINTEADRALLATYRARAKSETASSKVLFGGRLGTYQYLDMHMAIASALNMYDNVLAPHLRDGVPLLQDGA
RecA intein inh: inhibitors of M. tuberculosis RecA intein splicing; P9WHJ3; cell-free RecA intein splicing, fluorescence; inhibition, % (no concentration beside the values); actives 0.75% (n = 290,000); AID 2221; in the data active = inhibition above about 30%;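 also: 0% = vehicle wells and 100% = reference inhibitor control wells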
GDH-TPI counter: counter-screen for M. tuberculosis FBA inhibitors: GDH-TPI coupled enzymes. inhibition, % at 4.8 µM. actives 1.2% (n = 360,000). GDH-TPI coupled enzyme counterscreen, NADH absorbance; in the data active = inhibition above about 30%;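 also: 0% = DMSO wells and 100% = wells lacking the enzyme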
Rv3671c inh: inhibitors of M. tuberculosis serine protease Rv3671c; AID 2606; actives 0.048% (n = 320,000); inhibition, % at 5.96 µM; P9WHR9; in the data active = inhibition above about 38%;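 also: extracellular domain of Rv3671c used as enzyme; 0% = enzyme with DMSO and 100% = no enzyme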
Active calls of the source: *. Compounds with a hit are over-represented: about 4.1% of the library has one in this group of screens.

Results for CC1(C)CC(=O)C(C=Nc2ccc3cn[nH]c3c2)=C(O)C1 ?
Vc quorum ag: -7; Mtb FBA inh: 4; UGM FP inh: -2; RecA intein inh: 4; GDH-TPI counter: 39*; Rv3671c inh: -6

What do the screens show for `O=C(O)c1ccc2c(c1)C(=O)N(c1ncccn1)C2=O`?
Vc quorum ag: 0; Mtb FBA inh: 0; UGM FP inh: 0; RecA intein inh: -6; GDH-TPI counter: 0; Rv3671c inh: -5

How did CCOC(=O)C1CCN(c2nc3cc(OC)ccc3cc2C#N)CC1 do in these assays?
Vc quorum ag: inactive; Mtb FBA inh: 24; UGM FP inh: 0; RecA intein inh: -3; GDH-TPI counter: 4; Rv3671c inh: -5

How did Cc1ccc(SC/C(O)=C(\C#N)c2nc3ccccc3s2)cc1 do in these assays?
Vc quorum ag: inactive; Mtb FBA inh: -1; UGM FP inh: -4; RecA intein inh: 1; GDH-TPI counter: 32*; Rv3671c inh: 9

Results for O=c1cc(CN2CCN(Cc3ccccc3)CC2)c2ccc(O)cc2o1 ?
Vc quorum ag: 5; Mtb FBA inh: 153*; UGM FP inh: 0; RecA intein inh: -165; GDH-TPI counter: 8; Rv3671c inh: -3

How did COc1ccc([N+](=O)[O-])cc1NCc1ccco1 do in these assays?
Vc quorum ag: -4; Mtb FBA inh: 0; UGM FP inh: 0; RecA intein inh: 0; GDH-TPI counter: -1; Rv3671c inh: -9

Results for Nc1ccc(-c2nc3ncccc3o2)cc1 ?
Vc quorum ag: 0; Mtb FBA inh: active; UGM FP inh: 0; RecA intein inh: -1; GDH-TPI counter: 43*; Rv3671c inh: -5

How did Oc1ccc(Nc2nc(-c3ccc(O)cc3)cs2)cc1 do in these assays?
Vc quorum ag: 0; Mtb FBA inh: 1; UGM FP inh: 3; RecA intein inh: 34*; GDH-TPI counter: 17; Rv3671c inh: 12

Results for O=C(Cc1cccs1)Nc1cc(SCCO)cc([N+](=O)[O-])c1 ?
Vc quorum ag: 0; Mtb FBA inh: 0; UGM FP inh: 11*; RecA intein inh: -7; GDH-TPI counter: 4; Rv3671c inh: 3

How did CSCC[C@H](NC(=O)Cc1c(C)c2cc3c(C)c(C)oc3cc2oc1=O)C(=O)N[C@@H](C(=O)O)c1ccccc1 do in these assays?
Vc quorum ag: 0; Mtb FBA inh: 21; GDH-TPI counter: 10

What do the screens show for `COc1cc(OC)cc(-c2c(C#Cc3ccsc3)c3cc(-c4cccc5[nH]cc(C=O)c45)ccc3n2C)c1`?
Vc quorum ag: 1; Mtb FBA inh: 6; UGM FP inh: -3; GDH-TPI counter: 32*; Rv3671c inh: -6

What do the screens show for `CCO/C=C1\C(=O)N(CC)c2ccccc21`?
Vc quorum ag: inactive; Mtb FBA inh: -1; UGM FP inh: 3; RecA intein inh: 1; GDH-TPI counter: 0; Rv3671c inh: -6

What do the screens show for `COc1ccccc1OCCNC(=O)C1CC(=O)N(Cc2ccc(C)cc2)C1` (configuration not stated)?
Vc quorum ag: 0; Mtb FBA inh: -1; RecA intein inh: 3; GDH-TPI counter: -5; Rv3671c inh: -5

What do the screens show for `CC(=O)c1ccc(N2CCN(S(=O)(=O)c3c(C(=O)N4CCCC4)c(C)n(C)c3C)CC2)cc1`?
Vc quorum ag: -7; Mtb FBA inh: 1; UGM FP inh: -2; RecA intein inh: -1; GDH-TPI counter: 40*; Rv3671c inh: 2

What do the screens show for `CN[C@@H]1[C@H](O)[C@H](NC)[C@H]2O[C@@]3(O)C(=O)C[C@@H](C)O[C@H]3O[C@@H]2[C@H]1O`?
Vc quorum ag: 72*; Mtb FBA inh: 1; UGM FP inh: 2; RecA intein inh: -3; GDH-TPI counter: -6; Rv3671c inh: 0

Results for CCCn1c(=O)c2[nH]c(-c3ccc(S(=O)(=O)O)cc3)nc2n(CCC)c1=O ?
Vc quorum ag: -1; Mtb FBA inh: active; UGM FP inh: 3; GDH-TPI counter: 9; Rv3671c inh: 2

What do the screens show for `COc1cc(NC(=O)c2ccco2)c(OC)cc1NC(=O)Nc1ccc(Cl)cc1`?
Vc quorum ag: -5; Mtb FBA inh: 7; UGM FP inh: -2; RecA intein inh: -5; GDH-TPI counter: 31*; Rv3671c inh: 12

What do the screens show for `CC(C)(C)c1csc(NC(=O)c2c(F)c(F)c(F)c(F)c2F)n1`?
Vc quorum ag: inactive; Mtb FBA inh: 2; UGM FP inh: -1; RecA intein inh: 31*; GDH-TPI counter: 0; Rv3671c inh: -5

Results for COc1cccc(C(=O)NCCCNc2nc3cc(C)cc(C)c3cc2C#N)c1 ?
Vc quorum ag: 0; Mtb FBA inh: 9; GDH-TPI counter: -1

What do the screens show for `O=C(CCN1C(=O)/C(=C/c2cccs2)SC1=S)N1CCCCC1`?
Vc quorum ag: 0; Mtb FBA inh: -12; UGM FP inh: 1; RecA intein inh: 4; GDH-TPI counter: -6; Rv3671c inh: 0

Results for COC(=O)c1sc(Nc2ccccc2)nc1C ?
Vc quorum ag: inactive; Mtb FBA inh: 5; UGM FP inh: -2; RecA intein inh: 2; GDH-TPI counter: 32*; Rv3671c inh: -1

What do the screens show for `COc1cc(C(=O)NCC2CCCO2)ccc1OCc1ccccc1Cl` (configuration not stated)?
Vc quorum ag: -4; Mtb FBA inh: 0; UGM FP inh: -1; RecA intein inh: 1; GDH-TPI counter: 5; Rv3671c inh: -2

How did COCC(=O)Nc1nnc(-c2cccs2)s1 do in these assays?
Vc quorum ag: -1; Mtb FBA inh: 23; UGM FP inh: 0; RecA intein inh: 4; GDH-TPI counter: 25; Rv3671c inh: -2

Results for CCOc1ccc(OCC)c(NC(=O)c2nnn(CC(=O)Nc3cc(C)cc(C)c3)c2N)c1 ?
Vc quorum ag: inactive; Mtb FBA inh: 21; UGM FP inh: 0; RecA intein inh: -3; GDH-TPI counter: 16; Rv3671c inh: 5

How did CC(C)COc1cccc(C(=O)NC2(C)CCS(=O)(=O)C2)c1 (configuration not stated) do in these assays?
Vc quorum ag: 0; Mtb FBA inh: 8; UGM FP inh: 0; RecA intein inh: 1; GDH-TPI counter: 7; Rv3671c inh: 8

How did CCN(CCC#N)c1ccc(/C=N/Nc2nc(C)cc(=O)[nH]2)c(C)c1 do in these assays?
Vc quorum ag: 0; Mtb FBA inh: 8; UGM FP inh: -1; RecA intein inh: -4; GDH-TPI counter: 45*; Rv3671c inh: 10

Results for CNC(=O)c1cc(C(=O)c2ccc(Cl)cc2)c[nH]1 ?
Vc quorum ag: inactive; Mtb FBA inh: 8; UGM FP inh: 1; RecA intein inh: 2; GDH-TPI counter: 2; Rv3671c inh: -2

What do the screens show for `Nc1ccc(Nc2ccncc2)cc1`?
Vc quorum ag: -1; Mtb FBA inh: -3; GDH-TPI counter: 19

Results for C#Cc1ccc(NC(=O)C2(C)CCN2C(=O)C2(c3ccccc3)CCCC2)cc1 (configuration not stated) ?
Vc quorum ag: inactive; Mtb FBA inh: 2; GDH-TPI counter: 8
